From PubChem BioAssay AID623911 (Vanderbilt High Throughput Screening Facility, 2012) come the findings set out here.

Screen size: about 2,100 compounds; about 770 (37%) were called active. The list shows a part of the results. A number with no mark means an inactive call.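 How the source made its calls: active means by-eye trace score of 1 for enhancers or -1 for inhibitors, so actives lie on both sides (some results past the limit were not filed as active); inactive means score 0, or 3 fluorescent, or 4 baseline rise.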

In the experiment the target is G protein-activated inward rectifier potassium channel 2 (Homo sapiens) + G protein-activated inward rectifier potassium channel 1 (Homo sapiens) (UniProt P48051+P48549). Briefly: GIRK1/2 thallium flux modulators, retest, confirmation, cell-based, HEK293 rmGlu8/hGIRK1/2, FluoZin-2 (AID 623911). Particulars: HEK293 rmGlu8/hGIRK1/2, thallium flux FluoZin-2; actives lie on both sides.
Sequence of G protein-activated inward rectifier potassium channel 2 (Homo sapiens) + G protein-activated inward rectifier potassium channel 1 (Homo sapiens) (P48051 whole entry, looked up): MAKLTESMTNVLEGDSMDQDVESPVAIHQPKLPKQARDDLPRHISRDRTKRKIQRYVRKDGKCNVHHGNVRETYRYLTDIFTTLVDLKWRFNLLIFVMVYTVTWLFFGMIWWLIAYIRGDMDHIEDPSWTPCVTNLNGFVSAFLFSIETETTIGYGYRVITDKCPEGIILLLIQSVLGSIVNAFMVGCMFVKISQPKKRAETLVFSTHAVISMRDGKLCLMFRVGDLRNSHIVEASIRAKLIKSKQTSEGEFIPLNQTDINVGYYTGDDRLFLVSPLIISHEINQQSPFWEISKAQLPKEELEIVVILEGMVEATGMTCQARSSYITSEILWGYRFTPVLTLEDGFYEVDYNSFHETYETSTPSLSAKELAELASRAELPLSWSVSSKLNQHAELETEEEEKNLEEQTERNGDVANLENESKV
Sequence of G protein-activated inward rectifier potassium channel 2 (Homo sapiens) + G protein-activated inward rectifier potassium channel 1 (Homo sapiens) (P48549 whole entry, looked up): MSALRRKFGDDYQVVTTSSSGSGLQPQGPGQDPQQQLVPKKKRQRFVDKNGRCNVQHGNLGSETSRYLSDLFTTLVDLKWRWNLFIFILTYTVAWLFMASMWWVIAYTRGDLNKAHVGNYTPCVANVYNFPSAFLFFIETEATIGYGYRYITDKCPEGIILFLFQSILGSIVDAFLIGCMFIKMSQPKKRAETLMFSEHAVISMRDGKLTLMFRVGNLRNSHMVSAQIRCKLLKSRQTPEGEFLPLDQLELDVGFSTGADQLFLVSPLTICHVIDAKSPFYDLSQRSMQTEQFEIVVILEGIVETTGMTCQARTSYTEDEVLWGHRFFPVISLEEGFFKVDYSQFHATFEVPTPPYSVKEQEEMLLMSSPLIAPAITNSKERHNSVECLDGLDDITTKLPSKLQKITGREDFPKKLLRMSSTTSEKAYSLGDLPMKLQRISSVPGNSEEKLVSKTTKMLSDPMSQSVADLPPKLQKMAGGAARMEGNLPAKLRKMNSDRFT
`N=c1sc2c(n1Cc1ccccc1)CCCC2`: the manual score was -1 (active).
Consider `O=C(c1cc2ccccn2n1)N1CCC2(CC1)OCCO2`, for which the manual score was 0.
For `CCCCn1c(C)c(C(=O)OCC)c2c(CN3CCOCC3)c(O)ccc21`, the manual score is -1 (active).
With `Cc1nn(C)cc1/C=C1/CC2C3CC=C4CC(O)CCC4(C)C3CCC2(C)C1=O` (stereo not given), the manual score is -1 (active).
The value for `Fc1ccc(NC2=NCCS2)cc1Cl` was 0; that for `CNC(=O)OCCc1nccn1C` was 0.
To `CC(C)Oc1cc(-n2c(=S)[nH]c3ccccc3c2=O)c(Cl)cc1Cl` belongs 1 (active).
The value for `S=C1CN=C(c2ccccc2Cl)c2cc(Cl)ccc2N1` was 1 (active).
With `O=C(c1ccccc1)c1cn(CC(=O)N2CCOCC2)c2ccccc12`, the manual score was 0.
On to `CC(=NCC1CCCO1)c1c(O)n(-c2ccc(C)cc2)c(=O)[nH]c1=O` (stereo not given), for which the manual score was 0.
To `CCN(c1ccc(C(O)(C(=O)OC)C(F)(F)F)cc1)S(=O)(=O)c1ccc(C)cc1` (stereo not given) belongs -1 (active); to `O=c1[nH]c(=S)n(CCC2=CCCCC2)c(O)c1C=NCCCn1ccnc1`, 3; to `O=c1cc(C(F)(F)F)c2cc3c4c(c2o1)CCCN4CCC3`, 3.
To `CC/C(=C\C=C\[C@@H]1C=C[C@@H]2CCC[C@H]2[C@@H]1C(=O)c1ccc[nH]1)[C@@H]1O[C@@H]([C@@H](C)C(=O)O)CC[C@@H]1C` belongs 0; to `C=CCOC(=O)COc1cc(C)cc2oc(=O)c3c(c12)CCC3`, 0; to `C/C(=N\Nc1ccccc1)c1c(O)n(C)c(=O)n(C)c1=O`, 0.
On to `O=C(Cc1ccccc1)N1CCN(C/C=C/c2ccccc2)CC1`, for which the manual score was 0.
The value for `O=C(Nc1ccc(Cl)cc1)Nc1nccs1` was 1 (active); that for `CCOC(=O)C(O)(c1ccc(N(CC)S(=O)(=O)c2ccc(C)cc2)cc1)C(F)(F)F` (stereo not given) was -1 (active); that for `COc1ccc(CC2C(=O)NC(=O)NC2=O)c(OC)c1` was 0.
To `CN1/C(=C\C=C\C2=[N+](C)c3ccc4ccccc4c3C2(C)C)C(C)(C)c2ccccc21` belongs 3.
To `c1ccc2c(CNC3CCCCC3)c[nH]c2c1` belongs -1 (active); to `CC(C)CCn1c(=O)c(C(=O)Nc2ccccc2S(N)(=O)=O)c(O)c2ccccc21`, 0; to `Cc1ccccc1C1=NCC(=S)Nc2ccc(Cl)cc21`, 0.
With `S=C1CN=C(c2ccccc2)c2cc(Cl)ccc2N1`, the manual score was 0.
To `CCN1/C(=C\C=C\C2=[N+](CC)c3ccccc3C2(C)C)C(C)(C)c2ccccc21` belongs 3; to `Cn1cccc1CNCCc1ccccc1`, 0.
To `CC(C)N1C(=O)/C(=C/C=C/c2ccco2)C(=O)N(Cc2ccco2)C1=O` belongs 0; to `CCOC(=O)C1=C(NC(=S)NC(=O)c2ccccc2)c2ccccc2CC12CCCC2`, 0.
To `Cc1ccc(-c2nc(N(C)C3CCN(C)CC3)c3ccccc3n2)cc1` belongs 0; to `Nc1c(C(=O)OC2CCCCC2)c2nc3ccccc3nc2n1CC1CCCO1` (stereo not given), 0.
Take `COc1cc(-n2c(=S)[nH]c3ccccc3c2=O)c(Cl)cc1Cl`: the manual score is 1 (active).
To `Cc1ccc(OCC(=O)NCCN2CCN(C(=O)COc3ccc(C)cc3)CC2)cc1` belongs 0; to `Cc1ccc2nc(N3CCC(C(=O)N4CCC5(CC4)OCCO5)CC3)sc2c1`, 0; to `CCN(CC)CCNCC(=O)Nc1ccc(Cl)cc1C(=O)c1ccccc1`, -1 (active).
